Screening data: PubChem, National Center for Advancing Translational Sciences (NCATS)
Only some compounds are listed: those with a hit (about 4.1% of all), similar ones and a draw of the others.
AmpC no deterg – AmpC beta-lactamase inhibition without detergent | P00811 | AmpC nitrocefin hydrolysis, absorbance 480 nm, 0.0001% Triton | Potency, µM (doses to about 57.1 µM), inactives show top-dose activity change, negative = inhibition, actives largely listed as inhibitors | 330,000 tested, 0.52% active | AID 485341;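 further: plate controls were no compound for no effect and no enzyme for full effect; nearly all actives have a fitted effect of over 20% in size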
Target sequence (P00811 whole entry, looked up): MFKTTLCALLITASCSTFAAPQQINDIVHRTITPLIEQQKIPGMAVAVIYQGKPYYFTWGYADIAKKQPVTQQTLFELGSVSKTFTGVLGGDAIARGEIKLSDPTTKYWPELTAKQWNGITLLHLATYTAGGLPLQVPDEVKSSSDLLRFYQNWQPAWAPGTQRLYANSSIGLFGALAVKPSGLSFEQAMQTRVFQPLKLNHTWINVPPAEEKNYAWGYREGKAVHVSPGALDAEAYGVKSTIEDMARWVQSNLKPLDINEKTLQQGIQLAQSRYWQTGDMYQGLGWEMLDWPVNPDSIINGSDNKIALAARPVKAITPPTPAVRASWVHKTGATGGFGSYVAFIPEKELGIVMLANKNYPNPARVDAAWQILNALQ
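20 mM phosphate pH 7.0 + 0.01% (detergent screen) or 0.0001% Triton X-100; 5.3 nM AmpC reagent; cpd preinc 15 min RT; nitrocefin (800 uM stock) to start; A480 q20 s × 4 min; Activity was normalised to no-enzyme and no-compound control wells.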
AMA1-RON2 inh – inhibitors of Plasmodium falciparum AMA1-RON2 interaction | AlphaScreen AMA1-biotinylated RON2 peptide binding | Potency, µM (series often up to 58.2 µM), for inactives: top-dose activity change, negative = inhibition, usual class: inhibitors | 360,000 tested, 0.2% active | AID 720542;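 further: 0% = vehicle wells and -100% = peptide control; nearly all actives have a fitted effect of over 45% in size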
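AMA1 (3D7) with his tag at 25 nM final met compounds first, then biotinylated RON2 peptide at 25 nM; detection used donor plus acceptor beads, 10 µg/mL apiece, read by AlphaScreen after 30 min at room temperature.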
FMDV inh – antivirals against foot and mouth disease virus | Potency, µM (doses to about 57.9 µM), without a hit: at the highest dose activity change, negative = inhibition, usual class: inhibitors | 410,000 tested, 1.2% active | AID 1159524 | FMDV antiviral cell-based qHTS; calls by dose curve; tested in HEK293T cells; further: read-out not given here; nearly all actives have a fitted effect of over 45% in size
Sm TGR inh – blocks Schistosoma mansoni thioredoxin glutathione reductase; purified TGR, DTNB reduction, TNB absorbance 405 nm; AID 485364; Q962Y6; 360,000 tested, 3% active; Potency, µM (highest dose often 114 µM), inactives show at the top dose activity change, negative = inhibition, most hits filed as inhibitors; further: nearly all actives have a fitted effect of over 60% in size
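Kinetic colorimetric format: TGR-catalysed, NADPH-driven DTNB reduction monitored via TNB absorbance. Enzyme dispensed at 20 nM; compound exposure 15 min at room temperature before reaction start.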
AmpC inh detg – inhibitors of E. coli AmpC beta-lactamase with detergent | 370,000 tested, 0.041% active | Potency, µM (doses to about 114 µM), for inactives: top-dose activity change, negative = inhibition, usual class: inhibitors | P00811 | AID 485294 | AmpC hydrolysis of nitrocefin, absorbance 480 nm, 0.01% Triton;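 further: 0% = no-compound wells and -100% = no-enzyme wells; nearly all actives have a fitted effect of over 25% in size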
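AmpC (5.3 nM in the dispensed reagent) in 20 mM phosphate pH 7.0 with 0.01% (detergent screen) or 0.0001% Triton X-100 was preincubated with compounds for 15 min at room temperature. Nitrocefin was then added from an 800 uM solution, and hydrolysis was followed at 480 nm.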
Active calls of the source: *; ? = inconclusive; / = no result shown; [ ] = another dose, or the depositor's remark. Unless noted, the call rests on the fitted dose curve; in most records, active means well fitted curve in the direction sought with a large enough effect; inconclusive means small, poorly fitted or top-dose-only effect, or another doubt; inactive means no such curve, though single readings can be large; an effect the other way counts as inactive or inconclusive. Unless noted, on the % scale 0 is the no-effect control and ±100 the full control effect; potency means the concentration at half of the fitted maximal effect.

SMILES	AmpC no deterg	AMA1-RON2 inh	FMDV inh	Sm TGR inh	AmpC inh detg
Cc1cccc(NC(=O)CSc2nnc(-c3ccco3)c(-c3ccco3)n2)c1	16µM*	?	?	3.5µM*	8%
Cc1cnc(NC(=O)CSc2ccccc2)s1	-24%	4%	12%	10%	1%
COc1cccc(-c2n[nH]c(=S)n2Cc2ccco2)c1	-45%	56%	-17%	35µM*	-1%
CCOc1ccc(OCC)c(NC(=O)c2ccc(-c3ccccc3)s2)c1	/	/	18%	4%	16%
COc1ccc(NC(=S)Nc2cccc(Cl)c2Cl)cc1OC	-18%	17%	15%	28µM*	-11%
COc1ccc(C2C(=O)N(C3CCCCCC3)CC(=O)N2Cc2ccccc2)cc1 (centres undefined)	/	/	-29%	11%	9%
C=CCNC(=S)Nc1c(C(=O)OC)[nH]c2cc(OC)ccc12	-19%	103%	25%	1.8µM*	-12%
C=CC1=C(C(=O)O)N2C(=O)C(NC(=O)Cc3ccccc3)C2SC1 (centres undefined)	-13%	1%	/	10µM*	-3%
COC(=O)c1ccc(CN2CCOc3ccc(CN4CCC(O)(c5cccnc5)CC4)cc3C2)cc1	/	/	18µM*	/	/
Cc1ccc(S(=O)(=O)N/N=C/c2cccn2-c2ccc(Cl)cc2)cc1	-50%	-16%	65%	-32%	-7%
CC[n+]1c(C)sc2sc3ccccc3c21	-2%	/	/	-24%	?
CCOC(=O)C1OC1C(=O)NC(CC(C)C)C(=O)NCCC(C)C (centres undefined)	/	/	-17%[97.4 µM]	/	/
COc1ccc(C(=O)CCNc2ccc(F)cc2)cc1	-20%	-1%	54%	3.2µM*	5%
O=C(O)c1ccc2c(c1)C(=O)N([C@H](Cc1c3ccccc3cc3ccccc13)C(=O)O)C2=O	-12%	/	/	2%	?
CC(=O)NC(c1cc(Cl)c2cccnc2c1O)C1CC1 (centres undefined)	-21%	/	0%	-19%	-2%
O=C(CSc1n[nH]c(-c2ccc(F)cc2)n1)NCc1ccccc1Cl	/	/	?	1%	18%
Cc1c(-c2nnc(SCC(=O)Nc3ccc(Cl)cc3)o2)nnn1-c1ccc(F)cc1	/	/	10%	-8%	5%
O=C1NC(c2cccnc2)Nc2sc3c(c21)CCCC3 (centres undefined)	-22%	6%	37%	45µM*	?
Cc1cccc(/C=N/NC(=O)c2ccc(NC(=O)c3ccc(F)cc3)cc2)n1	18µM*	84%	-25%	-6%	-1%
CCN(CC)c1ccc2cc(-c3nc(-c4ccccc4)no3)c(=O)oc2c1	/	/	56%	6%	1%
COC(=O)CC1Oc2ccc(Cl)cc2-n2cc(-c3ccc(F)cc3)nc21 (centres undefined)	/	/	-1%	-2%	-3%
Cc1ccc(Cl)cc1N1CCN(C(=O)c2cc3c(=O)n(C)c4ccccc4c3n2C)CC1	-17%	-3%	8.9µM*	0%	?
CCC(=O)Nc1ccc(/C=C(\C(C)=O)C(=O)c2ccccc2)cc1	-3%	-8%	28µM*	-29%	-5%
CCCCC1C(=O)N(c2ccccc2)N(c2ccccc2)C1=O	-53%	-5%	0%	-26%	-7%
COc1cc(/C=C(\C#N)C(N)=O)ccc1OS(=O)(=O)c1ccc(C)cc1	-3%	9%	-23%	1%	1%
SMILES	AmpC no deterg	AMA1-RON2 inh	FMDV inh	Sm TGR inh	AmpC inh detg
Cc1ncc(C[n+]2csc(CCOC(=O)CC34CC5CC(CC(C5)C3)C4)c2C)c(N)n1	9%	-2%	-17%	45µM*	?
O=C(O)c1ccc2c(c1)C1C(Cl)C(Sc3ccccc3[N+](=O)[O-])CC1C(c1cccc([N+](=O)[O-])c1)N2 (centres undefined)	18µM*	-29%	-21%	?	-14%
Cc1occc1-c1nnc(SCC(=O)c2ccc(Cl)cc2)n1C	-32%	-10%	-7%	40µM*	3%
Cc1ccc(NC(=O)c2cc(C(C)(C)C)nn2Cc2ccccc2)cc1	2%	7%	-17%	2%	-3%
COc1ccc(CN2CCOCC2)cc1OC	-14%	-2%	-18%	-7%	-6%
Cc1cc2oc(C(=O)Nc3ccc(S(=O)(=O)Nc4onc(C)c4C)cc3)cc(=O)c2cc1C	/	/	-8%	-16%	1%
CCOC(=O)c1ccc(-n2c(CCC(=O)O)ccc2-c2cccs2)cc1	-34%	-5%	-2%	5.6µM*	1%
Cc1cc(/C=N/NC(=O)C(O)(c2ccccc2)c2ccccc2)c(C)n1-c1ccc(C(=O)O)cc1	-46%	54%	0%	-22%	-2%
O=C(CCC(=O)N(Cc1ccco1)C(C(=O)NC1CCCC1)c1ccncc1)Nc1cccnc1 (centres undefined)	4%	1%	21%	25µM*	?
CC1(C)Cc2c(sc3c2C(=O)NC(c2cccnc2)N3)CO1 (centres undefined)	-27%	29%	16%	-33%	?
COc1ccc(C(=O)OCCCc2cc3ccccc3c(=O)o2)cc1	-20%	11%	21%	50µM*	-6%
COC(=O)c1[nH]c2cc(OC)ccc2c1NC(=O)c1c(F)cccc1F	-18%	-6%	12%	0%	4%
O=C1Nc2ccccc2/C1=C/C(=O)c1cccs1	-14%	-29%	22µM*	-33%	-3%
CCCCn1c(O)c(C(CC)=NCCN2CCOCC2)c(=O)[nH]c1=O	1%	40%	5%	18µM*	4%
COC(=O)c1cccc(Cn2c(Cl)c(/C=N/Nc3ccccc3C)sc2=O)c1	32µM*	?	-11%	7.9µM*	2%
O=[N+]([O-])c1ccc(Nc2ccccn2)c([N+](=O)[O-])c1	0%	-29%	-14%	-14%	-6%
CC(C)(C)c1ccc2c(c1)C(=O)c1ccccc1C2=O	-24%	?	6%	-9%	-12%
Cc1ccc(S(=O)(=O)c2cnc(SCC(=O)Nc3ccccc3C(F)(F)F)[nH]c2=O)cc1C	/	/	-10%	5%	19%
CC(=O)C1=NOC2C(=O)N(c3ccc(Cl)cc3)C(=O)C12 (centres undefined)	-30%	1%	1%	3.5µM*	4%
O=C(NCCc1ccccn1)C1CC12CCN(C(=O)c1ccc(F)cc1Cl)CC2 (centres undefined)	/	/	0%	/	/
COc1cc(CNc2cccc3[nH]c(C(F)(F)F)nc23)cc(OC)c1	-10%	43%	?	22µM*	0%
